Reference: the supplement of paper PMC6555819

Key:
Experiment in all cases: PBM binding z-score (relative to random genomic background probes); higher = stronger binding; sequences stand for … in GC…GCGATTGACAGCGTAGAATGAAGG
[1] = system: RARb homodimer (NR concentration 270 nM)
Outline: (§1)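 Ligand-free nuclear receptor dimers were applied to custom Agilent 4×180K protein-binding microarrays whose double-stranded probes carried direct-repeat seeds, single-nucleotide variants, half-site ablations and random human genomic background sequences in 34-nt variable regions. Incubation lasted 1 h. Binding z-scores were computed against the random background probes from regression-normalized fluorescence.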

[2] = system: RARg:RXRa (NR concentration 270 nM, RXRa partner concentration 90 nM)
Outline: as §1

[3] = system: RARg homodimer (NR concentration 270 nM)
Outline: as §1

[4] = system: RXRa DBDmut IVT, anti-RXR (DBD mutation: RXRa K156A/R161A, NR concentration 90 nM)
Outline: as §1

[5] = system: RXRa homodimer (NR concentration 180 nM)
Outline: as §1

[6] = system: THRa:RXRa (NR concentration 90 nM, RXRa partner concentration 90 nM)
Outline: as §1

[7] = system: THRa homodimer (NR concentration 90 nM)
Outline: as §1

[8] = system: VDR homodimer (NR concentration 270 nM)
Outline: as §1

Sequence: CCGACTGCGGCAAGGTTACCATAACGCACAGCCA
- PBM binding z-score [1]: 1
- PBM binding z-score [2]: 0.707
- PBM binding z-score [3]: 0.42
- PBM binding z-score [4]: 0.215
- PBM binding z-score [5]: 1.07
- PBM binding z-score [6]: 1.4
- PBM binding z-score [7]: 0.537
- PBM binding z-score [8]: 0.321

Sequence: CATACAGGGTCAGCTAGACCAGAGTAGGGACGGC
- PBM binding z-score [1]: 2.81
- PBM binding z-score [2]: 4.53
- PBM binding z-score [3]: 4.93
- PBM binding z-score [4]: 1.59
- PBM binding z-score [5]: 4.3
- PBM binding z-score [6]: 2.83
- PBM binding z-score [7]: 0.733
- PBM binding z-score [8]: 0.573

Sequence: CGAACGAGGGCATGTGTTGATAGCAAATGCCGAT
- PBM binding z-score [1]: 0.926
- PBM binding z-score [2]: 1.08
- PBM binding z-score [3]: 1.7
- PBM binding z-score [4]: 2.64
- PBM binding z-score [5]: 0.745
- PBM binding z-score [6]: 1.03
- PBM binding z-score [7]: 0.0176
- PBM binding z-score [8]: 1.44

Sequence: CCGACTGGGGCATAAGGTTTCCATAAGCCAGCCC
- PBM binding z-score [1]: -0.165
- PBM binding z-score [2]: -0.272
- PBM binding z-score [3]: -0.139
- PBM binding z-score [4]: -0.156
- PBM binding z-score [5]: -0.0441
- PBM binding z-score [6]: -7.82e-06
- PBM binding z-score [7]: -0.206
- PBM binding z-score [8]: -0.137

Sequence: ATCTCTAGGTAACCAAGTTCAGTGGATGCCGAAC
- PBM binding z-score [1]: 1.38
- PBM binding z-score [2]: 0.761
- PBM binding z-score [3]: 0.959
- PBM binding z-score [4]: 0.576
- PBM binding z-score [5]: 0.536
- PBM binding z-score [6]: 1.46
- PBM binding z-score [7]: 0.709
- PBM binding z-score [8]: 2.45

Sequence: CAAACTAGGTTAAGGTCAAAGTCGGTTTGTGCCA
- PBM binding z-score [1]: 4.49
- PBM binding z-score [2]: 5.11
- PBM binding z-score [3]: 4.99
- PBM binding z-score [4]: 2.74
- PBM binding z-score [5]: 5.29
- PBM binding z-score [6]: 4.54
- PBM binding z-score [7]: 5.29
- PBM binding z-score [8]: 4.48

Sequence: ATCGAAAGGTCGAAGTGAGTATAGAGAAAGGGAA
- PBM binding z-score [1]: 1.86
- PBM binding z-score [2]: 3.79
- PBM binding z-score [3]: 3.6
- PBM binding z-score [4]: 1.4
- PBM binding z-score [5]: 3.83
- PBM binding z-score [6]: 1.81
- PBM binding z-score [7]: -0.426
- PBM binding z-score [8]: 0.425

Sequence: CCTACTGGGCCAAAAAGGTCAATGATGCCGATAA
- PBM binding z-score [1]: 4.77
- PBM binding z-score [2]: 4.33
- PBM binding z-score [3]: 4.09
- PBM binding z-score [4]: -0.0473
- PBM binding z-score [5]: 4.06
- PBM binding z-score [6]: 3.06
- PBM binding z-score [7]: 0.77
- PBM binding z-score [8]: 0.956

Sequence: CTACCAAGGTGAACAAGGTCGTTTATTACTATTC
- PBM binding z-score [1]: 2.34
- PBM binding z-score [2]: 1.72
- PBM binding z-score [3]: 1.55
- PBM binding z-score [4]: 2.29
- PBM binding z-score [5]: 1.77
- PBM binding z-score [6]: 3.26
- PBM binding z-score [7]: 2.33
- PBM binding z-score [8]: 3

Sequence: TAGCCTAGGTCAGATCGGGCCAGTGTACGCTATA
- PBM binding z-score [1]: 2.17
- PBM binding z-score [2]: 2.57
- PBM binding z-score [3]: 3.6
- PBM binding z-score [4]: -0.434
- PBM binding z-score [5]: 1.23
- PBM binding z-score [6]: 4.03
- PBM binding z-score [7]: -0.0774
- PBM binding z-score [8]: -0.614

Sequence: TAGCCTAGGTCAGATCAGGCCAGTATACGCTATA
- PBM binding z-score [1]: 2.07
- PBM binding z-score [2]: 2.81
- PBM binding z-score [3]: 3.44
- PBM binding z-score [4]: -0.202
- PBM binding z-score [5]: 1.41
- PBM binding z-score [6]: 4.36
- PBM binding z-score [7]: 0.219
- PBM binding z-score [8]: -0.305

Sequence: TCATATAGGTAAAGGTGGAAGTCGAACGATATGA
- PBM binding z-score [1]: 0.0636
- PBM binding z-score [2]: 0.544
- PBM binding z-score [3]: 0.404
- PBM binding z-score [4]: 1.02
- PBM binding z-score [5]: 0.958
- PBM binding z-score [6]: -0.14
- PBM binding z-score [7]: -0.387
- PBM binding z-score [8]: 0.109

Sequence: TAGTCTAGGTCATGCGGGCCAGTATAGTGTCGGC
- PBM binding z-score [1]: 3.13
- PBM binding z-score [2]: 3.77
- PBM binding z-score [3]: 4.69
- PBM binding z-score [4]: 0.748
- PBM binding z-score [5]: 3.08
- PBM binding z-score [6]: 3.29
- PBM binding z-score [7]: 1.67
- PBM binding z-score [8]: 0.86

Sequence: TCAGACAGGTGAAGGTAACTGAGGTACGCAGTCG
- PBM binding z-score [1]: 0.685
- PBM binding z-score [2]: 0.664
- PBM binding z-score [3]: 0.586
- PBM binding z-score [4]: 1.05
- PBM binding z-score [5]: 1.18
- PBM binding z-score [6]: 1.31
- PBM binding z-score [7]: 0.494
- PBM binding z-score [8]: -0.194

Sequence: CGAACTAGGTGAAGGACAGTGAATCTCCGCACGC
- PBM binding z-score [1]: 0.454
- PBM binding z-score [2]: 0.04
- PBM binding z-score [3]: 0.23
- PBM binding z-score [4]: -0.281
- PBM binding z-score [5]: 0.265
- PBM binding z-score [6]: 0.232
- PBM binding z-score [7]: -0.201
- PBM binding z-score [8]: -0.373

Sequence: CAAACTAGGTCACCGGAAGGTCAAAGTCCGCATG
- PBM binding z-score [1]: 5.88
- PBM binding z-score [2]: 8.43
- PBM binding z-score [3]: 7.82
- PBM binding z-score [4]: 2.05
- PBM binding z-score [5]: 6.69
- PBM binding z-score [6]: 4.6
- PBM binding z-score [7]: 2.95
- PBM binding z-score [8]: 3.43

Sequence: TGAATGAGGTTAAAGATCACGGAACGTGGCGTCG
- PBM binding z-score [1]: 0.603
- PBM binding z-score [2]: 2.83
- PBM binding z-score [3]: 1.49
- PBM binding z-score [4]: 0.843
- PBM binding z-score [5]: 5.25
- PBM binding z-score [6]: 2.72
- PBM binding z-score [7]: 0.0245
- PBM binding z-score [8]: 0.625

Sequence: TCAGACAGGTGAAGGTGACTCAGGTACGCAGTCG
- PBM binding z-score [1]: 1.6
- PBM binding z-score [2]: 0.814
- PBM binding z-score [3]: 0.949
- PBM binding z-score [4]: 0.889
- PBM binding z-score [5]: 0.995
- PBM binding z-score [6]: 1.66
- PBM binding z-score [7]: 0.461
- PBM binding z-score [8]: 0.358

Sequence: TCTAACAGGCCAGAGGGTCACTCAAGAGGTACGG
- PBM binding z-score [1]: 3.05
- PBM binding z-score [2]: 2.78
- PBM binding z-score [3]: 2.14
- PBM binding z-score [4]: 1
- PBM binding z-score [5]: 2.88
- PBM binding z-score [6]: 1.71
- PBM binding z-score [7]: -0.107
- PBM binding z-score [8]: 0.997

Sequence: CCTACTGGGCCATTCCGAGGTCATTGATCATATG
- PBM binding z-score [1]: 3.36
- PBM binding z-score [2]: 3.43
- PBM binding z-score [3]: 2.28
- PBM binding z-score [4]: 1.08
- PBM binding z-score [5]: 2.86
- PBM binding z-score [6]: 3.68
- PBM binding z-score [7]: 3.62
- PBM binding z-score [8]: 4.08

Sequence: CCTTACGGGTCACTCCACGTTATAGCATCGGAGT
- PBM binding z-score [1]: 2.58
- PBM binding z-score [2]: 4.04
- PBM binding z-score [3]: 4.01
- PBM binding z-score [4]: 1.41
- PBM binding z-score [5]: 4.01
- PBM binding z-score [6]: 1.88
- PBM binding z-score [7]: 0.13
- PBM binding z-score [8]: 1.23

Sequence: GCGACTGGGGCATCAGCAGGTTATCATAACTTAA
- PBM binding z-score [1]: 0.979
- PBM binding z-score [2]: 0.933
- PBM binding z-score [3]: 0.586
- PBM binding z-score [4]: -0.0902
- PBM binding z-score [5]: 0.555
- PBM binding z-score [6]: 1.05
- PBM binding z-score [7]: -0.305
- PBM binding z-score [8]: -0.259

Sequence: CCTTACGGGTCAATCCAGGTTATAGCATCGGAGT
- PBM binding z-score [1]: 3
- PBM binding z-score [2]: 4.49
- PBM binding z-score [3]: 4.17
- PBM binding z-score [4]: 1.75
- PBM binding z-score [5]: 4.31
- PBM binding z-score [6]: 4.93
- PBM binding z-score [7]: 0.547
- PBM binding z-score [8]: 1.32

Sequence: CAAACTAGGTCACAGAGGTCAAAATCCGTGCGTA
- PBM binding z-score [1]: 5.16
- PBM binding z-score [2]: 7.05
- PBM binding z-score [3]: 7.16
- PBM binding z-score [4]: 3.22
- PBM binding z-score [5]: 7.21
- PBM binding z-score [6]: 4.7
- PBM binding z-score [7]: 2.77
- PBM binding z-score [8]: 5.94

Sequence: TATATTAGTTGAAGGGCAACCGACGAGTCCGTTT
- PBM binding z-score [1]: 1.37
- PBM binding z-score [2]: 0.983
- PBM binding z-score [3]: 1.22
- PBM binding z-score [4]: 0.547
- PBM binding z-score [5]: 0.884
- PBM binding z-score [6]: 0.415
- PBM binding z-score [7]: -0.0239
- PBM binding z-score [8]: 1.91

Sequence: TCTCGGGGGACACGAAAGGTCAGAGCTCGACATC
- PBM binding z-score [1]: 4.59
- PBM binding z-score [2]: 6.13
- PBM binding z-score [3]: 6.61
- PBM binding z-score [4]: 2.14
- PBM binding z-score [5]: 4.9
- PBM binding z-score [6]: 4.19
- PBM binding z-score [7]: 2.07
- PBM binding z-score [8]: 1.57
